Data: PubChem BioAssay (NCATS)
Activity calls are given as the source filed them. A call without a number means that no potency is given here. Calls follow the shape of the dose curve; as a rule, active = well fitted inhibition curve with a large enough effect; inconclusive = small, poorly fitted or top-dose-only effect; inactive = no such curve, though single readings can be large or run the other way.

target: Single-stranded DNA cytosine deaminase (Homo sapiens) (UniProt Q9GZX7); assay: Validation qHTS assay for inhibitors of Activation Induced Cytidine Deaminase (AID): AID signal (AID 1347429); conditions: Recombinant AID, FRET ssDNA deamination with UDG, fluorescence; series mostly up to 115 µM
Sequence (Q9GZX7 whole entry, looked up): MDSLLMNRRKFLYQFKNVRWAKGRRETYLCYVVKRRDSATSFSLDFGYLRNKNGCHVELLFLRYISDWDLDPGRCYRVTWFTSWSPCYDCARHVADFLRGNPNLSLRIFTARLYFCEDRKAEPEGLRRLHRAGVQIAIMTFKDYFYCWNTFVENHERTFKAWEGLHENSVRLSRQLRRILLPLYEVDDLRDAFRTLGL
From the text: Assay Provider (PI) Patricia Gearhart Ph.D. National Institute on Aging National Institute of Health (NIH), Bethesda, MD Assay Provider (PI) Rahul Kohli Ph.D. Perelman School of Medicine University of Pennsylvania, Philadelphia, PA Activation-Induced Deaminase (AID) is a cytosine deaminase which converts cytosine into uracil within stretches of ssDNA. The presence of uracil in DNA initiates a cascade of mutagenic DNA repair to introduce point mutations and DNA double strand breaks. Specific targeting of AID to the immunoglobulin heavy chain loci (Igh) promotes mutagenesis in the antibody variable region for somatic hypermutation (SHM) or switch regions leading to class switch recombination (CSR). However, AID also plays a role in accumulating unnecessary mutations across the genome. Mis-targeting of AID results in the initiation of tumor development and leads to greater drug resistance among cancer cells when continually expressed. To identify an AID inhibitor, a small molecule library will be screened in collaboration with NCATS core facility at NIH. To confirm biological function, inhibitors will be examined in an in vitro murine B-cell activation assay and subsequent secondary validation screens. Top molecules will be further screened to identify inhibitory efficacy against a wild type primary splenocytes assay. Using these approaches, we hope to identify a small molecule with great efficacy and low toxicity for use as a molecular probe to further characterize AID's intricacies, or even as a therapeutic. A FRET based analysis of cytosine deamination, was developed to identify potential inhibitors of AID catalytic activity. This screen has two signal output, Read 1 evaluates the AID inhibition response. The second readout (Read 2) evaluates UDG response and is uses as a counterscreen to exclude false positive inhibitors. Inhibition in AID and inactivity in the UDG signal is the desired outcome for this assay.
PROTOCOL TABLE SEQUENCE No. (e.g., 1, 2, 3, etc.); […] (e.g., Cells, Incubation, Reagent, etc.); VALUE; DESCRIPTION 1a; Reagent; 3 uL; [4/3x] […] 250 nM DJC20 / 250 nM DJC23 [Substrate] 5; Time; 4 hr; incubation at room temperature 6; Reagent; 4 uL; [2x] 250 mM NaOH 7; Time; 15 sec; centrifuge at 1000 rpm 8; Time; 30 min; incubation at room temperature 9a; Detection; fluorescence (Read 1: AID); EnVision (PerkinElmer) plate reader, 540 excitation and 590 emission filters 9b; Detection; fluorescence (Read 2: UDG); EnVision (PerkinElmer) plate reader, 560 excitation and 665 emission filters NOTES (numbers refer to sequence above) 1a; Reagents were dispensed in a medium-binding black solid-bottom Greiner plates (789176F) using a BioRptr liquid dispenser. Dispense 3 uL of [4/3x] 1 uM AID (provided by Kohli lab) and [4/3x] 2 U/mL UDG (NEB M0280L) into columns 1, 2, 5 to 48. 1b; Dispense 3 uL of [4/3x] 2 U/mL UDG into column 3. 1c; Dispense 3 uL of [4/3x] 1 uM AID into column 4. 2a; Compound ([…] [uM] (0.64; 3.2; 16; 80; 400; 2,000; 10,000; 20,000) double pin-transferred (Dip Factor = 2) using the Kalypsys (Wako USA) pintool equipped with a 1536 pinhead for a final concentration range of 7.32 nM - 114 uM. 2b; 10 mM Aurintricarboxylic Acid (Sigma A1895) (ATA, 8-point, n = 2, 1:2.5 dilution in column 2) double pin-transferred (Dip Factor = 2) using the Kalypsys (Wako USA) pintool equipped with a 1536 pinhead for a [final] range of 186 nM - 114 uM. 3; Room temperature incubation. 4; Dispense 1 uL of substrate mixture from the Kohli lab [4x] […] DJC20 and [4x] 250 nM DJC23 into columns 1 to 48 . 5; Room temperature incubation. 6; Dispense 4 uL of substrate mixture [2x] 250 mM NaOH into columns 1 to 48. 7; Centrifugation step to remove bubbles. 8; Room temperature incubation 9a; Fluorescence signal (column label AID) was read using the EnVision plate reader. Excitation filter = 540(8) nm, barcode = 311; Emission filter = 590(20) nm, barcode = 217; Mirror = D555, barcode = 405. […]

Structure (SMILES)	Potency
O=C(O)Cc1ccc(O)c(O)c1	inactive
CN1CCCC1CCOC(C)(c1ccccc1)c1ccc(Cl)cc1 (stereo not given)	inactive
C=C1C[C@@]23CC[C@H]4[C@@](C)(CCC[C@@]4(C)C(=O)OC4OC(CO)C(O)C(O)C4O)[C@@H]2CC[C@]1(OC1OC(CO)C(O)C(O)C1OC1OC(CO)C(O)C(O)C1O)C3 (stereo not given in full)	inactive
O=C(c1ccc2c(c1)OCCO2)N1CCCCC1	inactive
Nc1ccc(-c2ccc3ccccc3n2)cc1	inactive
NS(=O)(=O)c1cccc2c1c([N+](=O)[O-])cc1nc(O)c(O)nc12	inactive
CCCn1c(=O)c2[nH]c(-c3ccc(S(=O)(=O)O)cc3)nc2n(CCC)c1=O	inactive
C=CCN1CCc2c(cc(O)c(O)c2Cl)C(c2ccccc2)C1 (stereo not given)	inactive
O=c1onc2n1-c1cc(Br)ccc1OC2	inactive
O=S(=O)(c1cccc2c(Cl)cccc12)N1CCCNCC1	inactive
O=C1OC(=O)C2C3CCC(O3)C12 (stereo not given)	inactive
Nc1nc2c(nc(Br)n2C2OC3COP(=O)(O)O[C@@H]3C2O)c(=O)[nH]1 (stereo not given in full)	inactive
CNC(=O)c1cc2c(cn1)[nH]c1ccccc12	inactive
C=C1C(=O)O[C@@H]2[C@H]3O[C@]3(C)CCC=C(C)CC[C@@H]12	inactive
COc1cc(CNC(=O)CCCCCCC(C)C)ccc1O	inactive
Cn1c(=O)c2[nH]c(-c3ccc(S(=O)(=O)O)cc3)nc2n(C)c1=O	inactive
NC1CCN(O)C1=O (stereo not given)	inactive
CCOC(=O)C12CC1/C(=N/O)c1ccccc1O2 (stereo not given)	inactive
COc1ccc(CCn2nnnc2C2(c3ccc(C)cc3)CC2)cc1	inactive
COc1ccc2c(c1)CCC1C2CC[C@@]2(C)C1CC[C@@H]2NCCCCCCN1C(=O)C=CC1=O (stereo not given in full)	inactive

Structure (SMILES)	Potency
NC1(C(=O)O)CC1	inactive
NC(N)=NC(N)=Nc1cccc(Cl)c1	inactive
CCN1C(=O)C=CC1=O	inactive
CC1CCN(CC[C@H]2CCCN2S(=O)(=O)c2cccc(O)c2)CC1	inactive
O=[N+]([O-])c1cccc2c(Br)[nH]nc12	inactive
C=CCN1CCc2c(cc(O)c(O)c2Br)[C@@H](c2ccccc2)C1	inactive
Cc1cccc(C(=O)NCN2CCN(c3ccccc3C#N)CC2)c1	inactive
N[C@@H](CCCC(=O)O)C(=O)O	inactive
CCN(CC)CCOC(=O)c1cc(Cl)c(N)cc1OC	inactive
CC#CCOC(=O)c1c(C)nc2sc3c(c2c1N)CCC(O)C3 (stereo not given)	inactive
N[C@@H](Cc1ccc(F)cc1)C(=O)O	inactive
O=C1Cc2c([nH]c3ccc(Br)cc23)-c2ccccc2N1	inactive
CC1=C(C(=O)O)N2C(=O)[C@@H](NC(=O)C(N)C3=CCC=CC3)[C@H]2SC1 (stereo not given in full)	inactive
NC(N)=N[C@@H](CCC(=O)O)C(=O)O	inactive
O=C(O)C1CCNCC1	inactive
CCCCCCCCCCCCCCCCCCOC[C@H](COP(=O)([O-])OCC[N+](C)(C)C)OC	inactive
C[C@H](O)C(=O)C1=Nc2c(nc(N)[nH]c2=O)NC1	inactive
Cc1nc(N=Nc2cc(S(=O)(=O)O)c3cc([N+](=O)[O-])cc(S(=O)(=O)O)c3c2)c(COP(=O)(O)O)c(C=O)c1O	inactive
CCc1ccc2c(-c3cccc(Cl)c3)nc(=O)n(CC)c2n1	inactive
CCCCOc1cc(CC2CNC(=O)N2)ccc1OC (stereo not given)	inactive
